Laboratory results: PubChem BioAssay AID1159580 (chemical genetic matrix, 2015)
Screen size: about 5,500 compounds; about 2,000 (36%) were called active. Not shown: some 18% with an inconclusive outcome. Rule as the data show it: active = normalized growth mostly below about 0.91 (no sharp cut-off); inconclusive = no clear call, values can overlap the other calls; inactive = mostly above about 0.92. The list shows a part of the results.

Test: chemical genetic growth profiling, strain panel (AID 1159580);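 also: tested at 20 µM; growth read once vehicle control cultures reached saturation at 30 °C; 1 = growth at the plate median or of vehicle wells; lower values mean less growth of the strain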
Settings: S. cerevisiae deletion strains, growth OD

Measured: normalized growth

COc1ccc(-c2c(O)c3cc4c(c(CC=C(C)C)c3oc2=O)OC(C)(C)CC4)cc1
inactive: locus YBR021W, strain FUR4, hits give low values 1.01 | locus YBR229C, strain ROT2, hits give low values 0.996 | locus YCL029C, strain bik1, hits give low values 1.02 | locus YDL035C, strain GPR1, hits give low values 1.01 | locus YDL074C, strain BRE1, hits give low values 1.03 | locus YDL101C, strain DUN1, hits give low values 1.01 | locus YDL185W, strain tfp1, hits give low values 1.03 | locus YDL192W, strain arf1, hits give low values 1.03 | locus YDR101C, strain arx1, hits give low values 1.01 | locus YDR150W, strain NUM1, hits give low values 1.01 | locus YDR162C, strain NBP2, hits give low values 0.993 | locus YDR318W, strain mcm21, hits give low values 1.01 | locus YDR388W, hits give low values 1.02 | locus YDR502C, strain sam2, hits give low values 1.02 | locus YEL061C, strain CIN8, hits give low values 1.01 | locus YER110C, hits give low values 1.03 | locus YER155C, strain BEM2, hits give low values 1.01 | locus YER167W, strain BCK2, hits give low values 1.01 | locus YGL078C, strain dbp3, hits give low values 1.01 | locus YGL086W, strain mad1, hits give low values 1.03 | locus YGL248W, strain PDE1, hits give low values 1 | locus YGR078C, strain PAC10, hits give low values 1.01 | locus YGR135W, strain pre9, hits give low values 1.03 | locus YGR229C, strain SMI1, hits give low values 1.02 | locus YGR252W, strain gcn5, hits give low values 1.02 | locus YHR030C, strain SLT2, hits give low values 1.01 | locus YHR079C, strain IRE1 (second series), hits give low values 1.01 | locus YHR094C, strain hxt1, hits give low values 1.02 | locus YHR129C, strain ARP1, hits give low values 1.01 | locus YHR200W, strain rpn10, hits give low values 1 | locus YIL066C, strain RNR3, hits give low values 1.01 | locus YIL073C, strain SPO22, hits give low values 1.06 | locus YIL125W, strain kgd1, hits give low values 1.02 | locus YIR030C, strain dcg1, hits give low values 1.01 | locus YJL095W, strain BCK1, hits give low values 1.01 | locus YJL134W, strain LCB3, hits give low values 1.01 | locus YJL168C, strain set2, hits give low values 1.02 | locus YJL187C, strain SWE1 (second series), hits give low values 1.01 | locus YJR043C, strain POL32, hits give low values 1.01 | locus YKL009W, strain mrt4, hits give low values 1.11 | locus YKL068W, hits give low values 1.01 | locus YKL085W, strain MDH1 (second series), hits give low values 1.01 | locus YKL085W, strain MDH1, hits give low values 1.01 | locus YKL190W, strain CNB1, hits give low values 1 | locus YKR001C, strain vps1, hits give low values 1.02 | locus YLR039C, strain RIC1, hits give low values 1.02 | locus YLR058C, strain SHM2, hits give low values 1.01 | locus YLR102C, strain apc9, hits give low values 1.01 | locus YLR262C, strain YPT6, hits give low values 1.07 | locus YLR268W, strain sec22, hits give low values 1.02 | locus YLR330W, strain CHS5, hits give low values 1.02 | locus YLR342W, strain FKS1 (second series), hits give low values 1.02 | locus YLR371W, strain rom2, hits give low values 1.02 | locus YLR418C, strain cdc73, hits give low values 1.01 | locus YML016C, strain PPZ1, hits give low values 1.01 | locus YML032C, strain rad52, hits give low values 1.02 | locus YML124C, strain tub3, hits give low values 1.01 | locus YMR078C, strain ctf18, hits give low values 1.02 | locus YMR223W, strain ubp8, hits give low values 1.01 | locus YMR263W, strain SAP30, hits give low values 1.01 | locus YMR307W, strain GAS1, hits give low values 1.08 | locus YNL067W, strain RPL9B, hits give low values 1.01 | locus YNL128W, strain TEP1, hits give low values 1 | locus YNL153C, strain GIM3, hits give low values 1 | locus YNL233W, strain BNI4, hits give low values 1 | locus YNL250W, strain rad50, hits give low values 1.02 | locus YNL271C, strain bni1, hits give low values 1.01 | locus YNL298W, strain CLA4, hits give low values 1.01 | locus YNL307C, strain MCK1, hits give low values 1.02 | locus YNR052C, strain pop2, hits give low values 1.02 | locus YOL006C, strain TOP1, hits give low values 1.17 | locus YOL012C, strain htz1 1.44 | locus YOL147C, strain pex11, hits give low values 1 | locus YOR061W, strain CKA2, hits give low values 1 | locus YOR069W, strain VPS5, hits give low values 1.01 | locus YOR136W, strain idh2, hits give low values 1.02 | locus YOR144C, strain elg1, hits give low values 0.999 | locus YOR184W, strain ser1, hits give low values 0.993 | locus YOR316C, strain cot1, hits give low values 1.02 | locus YPL241C, strain CIN2, hits give low values 1.01 | locus YPR119W, strain clb2, hits give low values 1.02 | locus YPR141C, strain kar3, hits give low values 1.02 | locus YPR163C, strain tif3, hits give low values 1.01 | locus YPR167C, strain met16, hits give low values 1.01 | strain wtn01, hits give low values 1.01
